About 360 (15%) of roughly 2,400 compounds were called active. Not shown: some 5% with an inconclusive outcome. The list is a sample of the results. Measured potencies and affinities stand elsewhere. A number with no mark means an inactive call.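 The calls were made as follows: active = falling-signal curve with half-maximal concentration at or below ten times the top tested dose; inconclusive = flat fit at 30 to 70% inhibition, or poor fit; inactive = signal rise, flat within 30%, or potency beyond limit.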
test: dox-induced RFP signal loss in R4-3T3 cells – cell-based, NIH3T3 R4, HSE-GFP and Tet-On RFP, cherry-pick, set 3, dose response (AID 493085); settings: NIH3T3 R4 HSE-GFP/Tet-RFP reporter, fluorescence, 48 h; series mostly up to 19.5 µM; activity change, negative = inhibition: at the top concentration;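 also: cells heat shocked 2 h at 42 °C with doxycycline to induce reporters; 0% = neutral control wells and -100% = didemnin B control at 400 nM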

Compound | activity change, negative = inhibition [%]
COc1cc2cc(CN(C(=O)NC3CCCCC3)C3CCCC3)c(=O)[nH]c2cc1OC | -6.25
COc1ccc(/C=N/NC(=O)CN(C)S(=O)(=O)c2ccc(NC(C)=O)cc2)cc1 | 0.548
CCOC(=O)c1c(C)n(C)c2ccc(OC)c(NC(=O)CN3CCSCC3)c12 | 9.61
COc1ccc(C(=O)C2CCCN(Cc3ccc(NC(C)=O)cc3)C2)cc1OC (configuration not stated) | -0.992
Nc1nc(Cl)nc2c1ncn2C1CC(O)C(CO)O1 (configuration not stated) | -2.61
Cc1oc(-c2cc3c(cc2Cl)OCO3)nc1CN1CCCC1c1ccc(F)cc1 (configuration not stated) | 1.85
Cc1c(Cl)cccc1NC(=O)CS(=O)(=O)c1ccccc1 | 11.7
CC(C)n1cc(/C=N/Nc2ccc(C(=O)O)cc2)c2ccccc21 | -12
CCOC(=O)N1CCN(C(=O)C2CCN(Cc3ccc(OC)cc3OC)CC2)CC1 | 3
COc1cccc(-c2cccc(NC(=O)C3CCN(Cc4ccon4)CC3)c2)c1 | -3.89
Cc1ccnc(NS(=O)(=O)c2ccc(NC(=O)COc3ccccc3)cc2)n1 | 5.48
Cc1nc(C(=O)NNC(=O)c2cccc(Cl)c2)c(C(F)(F)F)o1 | 5.05
O=C(Cc1ccccc1)Nc1nc2ccccc2s1 | 0.496
N/C(CC(=O)Nc1ccc(F)cc1)=N\O | -0.505
O=C(COc1ccccc1C(=O)O)Nc1ccc(SC(F)F)cc1 | -6.52
Cc1ccccc1C(=O)Nc1nnc(CC(=O)N/N=C/c2ccco2)s1 | 25.1
Cc1cc(C)nc(NC(=O)COc2cc(Cl)cc(Cl)c2)n1 | -6.63
COc1cccc(CC(=O)N[C@@H](CCSC)c2nc3ccccc3[nH]2)c1 | -6.15
CCOc1ccc(N=C(NN)c2ccc3ccccc3n2)cc1 | -3.17
Cc1ccc(S(=O)(=O)c2ccc(Oc3ccccc3)cc2)cc1 | -13.6
O=[N+]([O-])c1ccccc1Nc1cccnc1 | -3.4
O=C(NCc1ccccc1)C1CCCN(S(=O)(=O)c2cccc3nsnc23)C1 (configuration not stated) | -0.54
Nc1nc(NCc2ccco2)nc(NC2CCCCC2)c1[N+](=O)[O-] | -2.76

Compound | activity change, negative = inhibition [%]
Cc1nc2sc3c(NCc4ccco4)ncnc3c2c2c1COC(C)(C)C2 | -16.8
CC(C)CCc1c(O)nc(SCC(=O)N2CCCCCC2)[nH]c1=O | 0.398
O=C(O)COc1ccc(/C=N/NC(=O)c2ccccc2Br)cc1 | -6.35
CCCc1cc(=O)oc2cc(C)cc(OCC(=O)NCCCn3ccnc3)c12 | -7.06
O=C(CC(Nc1ccccc1Cl)C(=O)OCC(=O)c1cccs1)c1ccccc1 (configuration not stated) | 20.8
COc1ccc2oc(=O)c(N3C(=O)c4ccccc4C3=O)cc2c1 | -15.4
CC1(C)CC(NCc2ccc3c(c2)OCO3)CCO1 (configuration not stated) | 3.89
COc1cc(C2NC(=O)NC(C)=C2C(=O)OCC2CCCO2)ccc1O (configuration not stated) | 1.41
CCC1CCCCN1C(=O)c1cc2c(=O)n3cccc(C)c3nc2s1 (configuration not stated) | -4.77
CN(C)c1ccc(C2Nc3ccccc3C(=O)N2CCCN2CCOCC2)cc1 (configuration not stated) | -11.3
NC(=O)C1CCN(CC(=O)Nc2nc(-c3ccccc3)cs2)CC1 | 1.54
O=C(c1c(F)cccc1F)N1CCN(c2ccccc2F)CC1 | -12.1
Cc1cc(C(=O)NC2CCCN(Cc3ccc(Cl)cc3)C2)n(C)n1 (configuration not stated) | 7.47
O=Cc1ccc(OC(=O)Cc2ccc(F)cc2)cc1 | -3.08
CC(=NCCc1ccccc1)C1=C(O)CSC1=O | -2.37
COc1ccc(CNC(=O)C(=O)c2cn(CC(=O)N3CCOCC3)c3ccccc23)cc1 | -4.86
CC(=O)Nc1ccc(NC(=O)CSc2cn(CC(=O)N3CCOCC3)c3ccccc23)cc1 | 3.01
Cc1ccc(N2C(=O)c3ccccc3C2Nc2ccccc2F)nc1 (configuration not stated) | -6.19
Cc1ccc([N+](=O)[O-])cc1NC(=O)CSc1n[nH]c(-c2cccnc2)n1 | -1.6
N#Cc1c(NC(=O)CSc2ncccn2)oc(-c2ccccc2)c1-c1ccccc1 | 8.77
CC(C)(C)OC(=O)C1C(=O)CC(C)(O)C(C(=O)OC(C)(C)C)C1c1cccnc1 (configuration not stated) | -6.17
CCC(=O)N1CCc2cc(S(=O)(=O)NCCC(=O)Nc3ccccc3C)ccc21 | -3.98
Cc1onc(-c2ccccc2)c1C(=O)Nc1sc2c(c1C(N)=O)CCC2 | -7.58

Compound | activity change, negative = inhibition [%]
C/C(CC(=O)Nc1ccc(N(C)C)cc1)=N\NC(=O)Cc1csc(N)n1 | -0.381
OC(COc1c(F)cc(Br)cc1F)CN1CCN(c2ccc(F)cc2)CC1 (configuration not stated) | 4.39
COc1cccc(NC(=S)N(CCC(C)C)C2CCN(C(C)=O)CC2)c1 | 7.46
O=C1CCC(=O)N1CNc1ccccn1 | -21.2
CCn1c(=O)c(C(=O)Nc2ccccc2F)c(O)c2ccccc21 | 22.5
Cn1c(C(=O)NN)cc2cc(OCc3ccccc3)ccc21 | -7.37
COc1ccc2nc(NC(=O)CN3CCOCC3)sc2c1 | -2.22
COc1ccc(N2CC(C(=O)Nc3nnc(C4CCCCC4)s3)CC2=O)cc1 (configuration not stated) | -9.73
O=C(c1ccc(F)cc1)N1CCCC(N2CCN(Cc3ccc4c(c3)OCO4)CC2)C1 (configuration not stated) | -4.52
COc1nc(-c2ccccc2)c2cc(Br)ccc2n1 | -15.5
COc1ccc(OC(C)C(=O)N2CCC(C)CC2)cc1 (configuration not stated) | -3.93
CCOC(=O)c1ccc(NC(=S)Nc2ccccc2N)cc1 | -7.45
CCOC(=O)c1ccc(NC(=O)Oc2ccccc2)cc1 | -4.21
COc1ccc(-n2c(-c3ccc(F)cc3)cnc2SCC(=O)NCc2ccco2)cc1 | -3.84
Cc1cc2cc(CCNC(=O)C(=O)c3c[nH]c4ccccc34)c(=O)[nH]c2cc1C | -3.78
CC(c1ccccc1)N1CCN(C(=O)CCl)CC1 (configuration not stated) | 2.46
O=C(Nc1ccc(Cl)cn1)c1ccc2c(Cl)c3c(nc2c1)CCC3 | 23
O=C(CSc1ccccc1)Nc1cccc(NC(=O)c2ccco2)c1 | -6.38
CC(=O)COc1ccccc1OC(=O)c1ccco1 | 3.47
N/C(=N\c1nc2ccccc2o1)NC(=O)c1ccc(Cl)cc1 | 4.58
Cc1nnc(N2C(=O)c3cccc4cccc(c34)C2=O)s1 | -1.34
COc1cccc(NC(=O)N2CCCC2C(=O)NC(C)C)c1 (configuration not stated) | 8.18
COc1nn(-c2ccccc2)c(=O)c(Cl)c1Cl | -66.5

Compound | activity change, negative = inhibition [%]
CCOC(=O)c1cnn(-c2ccccc2)c1-n1cccc1 | -4.52
O=C(C1CCC(CNS(=O)(=O)c2cccc3cccnc23)CC1)N1CCCC1 (configuration not stated) | 18.4
COc1c([N+](=O)[O-])c(=O)oc2ccccc12 | -1.15
CCC(=O)Nc1c(-c2ccc(Cl)cc2)c(=O)c2ccccc2n1C | 2.21
CCOc1c(C)cc(S(=O)(=O)NCc2cccnc2)c(C)c1C | -2.75
Cc1ccc(C(=O)Nc2ccc(C(=O)O)cc2NC(=O)c2ccc(C)cc2)cc1 | -8.11
COc1ccc(C(=O)Nc2ccc(OCc3ccccc3)cc2)cc1[N+](=O)[O-] | 20.1
CCOc1ccc(OCc2cccc(C(=O)O)c2)cc1 | -1.67
CCCCN(C)C(=O)CCC(=O)Nc1ccc2nc(N3CCN(C)CC3)cc(C)c2c1 | 0.044
CC(C)CC(NC(=O)C1CCCN1C(=O)[C@@H](C)NC(=O)OCc1ccccc1)C(=O)NCC(N)=O (some centres not stated) | -0.054
CC(=O)c1ccc(NC(=O)C(C)n2nc(-c3ccccc3)c3cc(Cl)ccc32)cc1 (configuration not stated) | -1.25
CC1Cc2ccccc2N1C(=O)C12CCC(C)(C(=O)C1)C2(C)C (configuration not stated) | -7.93
O=C(c1cc(Cl)ccc1Cl)N1CCOCC1 | -1.28
O=S(=O)(/N=C(/c1ccccc1Cl)N1CCOCC1)c1ccccc1 | -5.16
COc1cc(SC)ccc1C(=O)NCC1CCCO1 (configuration not stated) | -2.99
COCC(C)NC(=O)c1ccc2nc(-c3ccccc3)c(-c3ccccc3)nc2c1 (configuration not stated) | 2.21
CCn1cc(S(=O)(=O)Nc2ccc3c(c2)OCCO3)cn1 | 36.6
Cc1nc(SCC(=O)NCC2CCCO2)[nH]c(=O)c1C (configuration not stated) | 0.854
O=C(N1CCCCC1)N1CCN(S(=O)(=O)c2ccccc2)CC1 | -7.11
O=C(Cc1ccccc1F)Nc1ccc(S(=O)(=O)N2CCCCC2)cc1 | -1.75
C=CCNC(=S)Nc1sc2c(c1C#N)CCCC2 | -6.78
CCOc1ccc(NC(=S)N(CCc2ccncc2)C(C)C)cc1 | 0.037
Cc1ccc([N+](=O)[O-])c(OCCCN2CCC(Cc3ccccc3)CC2)c1 | 0.591

Compound | activity change, negative = inhibition [%]
O=C(OCn1ncc(Cl)c(Cl)c1=O)c1ccccc1Cl | 19.6
COc1cc(NC(=O)Cn2ncc(Cl)c(Cl)c2=O)c(C)cc1[N+](=O)[O-] | -74.7
CCCNC(=O)NC1C(NC(=O)NCCC)N(C)C(=O)N1C (configuration not stated) | -1.63
CCc1ccc(NC(=O)C2C3CCC(O3)C2C(=O)O)cc1 (configuration not stated) | 5.37
Cc1ccc(S(=O)(=O)N(C)c2ccccc2C(=O)NC2CCCC2)cc1 | -7.71
S=c1[nH]nc(-c2cnccn2)n1-c1ccccc1 | -8.92
Cc1ccc(NC(=O)COC(=O)Cn2cnc3ccccc32)cc1S(=O)(=O)N(C)C | -0.192
O=C(Nc1ccc2[nH]ncc2c1)c1ccccc1Cl | -0.069
N#C/C(=C\Nc1ccc2cn[nH]c2c1)c1nc(-c2ccccc2)cs1 | 3.6
CC(C)c1ccc(/C=N/Nc2ccc(C(=O)O)cc2)cc1 | 10.4
O=C(O)c1ccc(N/N=C/c2ccc(OC(=O)c3ccccc3Cl)cc2)cc1 | -3.02
CCOC(=O)c1ccc(Cl)c(NC(=O)c2cccnc2)c1 | -3.1
CCc1ccc(NC(=O)CSc2ccc(-c3cccnc3)nn2)cc1 | 4.37
Cc1ccc(NC(=O)c2cc(NC(=O)c3ccco3)ccc2N2CCOCC2)cc1 | -3
O=C(NC(=S)Nc1ccc2oc(=O)ccc2c1)c1cc2ccccc2o1 | 15.4
O=c1c2c3c(sc2nc(NCCOCCO)n1Cc1ccco1)CCCCC3 | 10.9
COc1ccc(NC(=O)c2cc3cc(OC)ccc3oc2=N)cc1 | -4.04
COc1cccc(/C=C/C(=O)NCc2ccc3c(c2)OCO3)c1 | -6.73
CCOC(=O)/C(C#N)=C/c1cc(C)n(-c2ccccc2)c1C | -2.19
Cc1cccc(NC(=O)c2sc(-c3ccccc3)nc2-c2ccc([N+](=O)[O-])cc2)c1 | -7.95
